Glyco luc inh – increase of ERlucT glycosylation luciferase signal, primary screen, N-linked glycosylation inhibitor project, D54 ERlucT cells, luminescence, set 2 | D54 ERlucT glycosylation luciferase reporter, 24 h; percent of 100 nM tunicamycin response | reporter increase, % at 12.5 µM | actives 0.23% (n = 360,000);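 active = mean luciferase reporter signal, scaled so untreated is 0 and the glycosylation-blocking control 100, at or above a set limit in every replicate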;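 also: luciferase carries N-glycosylation sites so blocking glycosylation raises the light; 0% = median of neutral control wells and 100% = median of 100 nM tunicamycin wells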
ALR H2O2 inh – inhibitors of human ALR sulfhydryl oxidase, primary screen, biochemical, H2O2 detection, HRP-luminol luminescence, single point. purified ALR, DTT oxidation. inhibition, % (no concentration beside the values). actives 3.8% (n = 290,000);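 active = mean replicate inhibition above about 79%, with every replicate also reaching it, limit read from the data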
Target sequence (P55789 whole entry, looked up): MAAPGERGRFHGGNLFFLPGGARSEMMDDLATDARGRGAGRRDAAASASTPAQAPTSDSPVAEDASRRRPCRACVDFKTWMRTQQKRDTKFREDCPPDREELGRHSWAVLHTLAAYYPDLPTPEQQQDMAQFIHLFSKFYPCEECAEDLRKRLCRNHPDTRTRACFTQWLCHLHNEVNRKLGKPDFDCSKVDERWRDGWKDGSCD
CDK5 p35 inh – inhibitors of human CDK5/p35 kinase, primary screen, biochemical, single concentration | AID 488839, 2010 | inhibition, % at 10 µM | Recombinant CDK5/p35, ADP-Glo luminescence, 60 min | Cyclin-dependent kinase 5 (Homo sapiens) + Cyclin-dependent kinase 5 activator 1 (Homo … | actives 0.01% (n = 330,000);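 active = highest replicate inhibition of at least 50% and at least 75% of replicates reaching 50%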;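 also: plate controls were DMSO neutral control for no effect and GW8510 at 10 µM for full effect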
Mot1-301 SUMO – yeast Mot1-301 growth rescue at high temperature, primary screen, SUMOylation pathway inhibitor project, S. cerevisiae, ATP luminescence, 38.5C; S. cerevisiae Mot1-301 growth rescue; percent above DMSO median, 100 means doubled; actives 1% (n = 320,000); growth rescue, % at 18.8 µM;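 active = every valid replicate shows activation above 250% relative to neutral control wells; inactive = the rest, any valid replicate at or below 250%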;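 also: OY570 slx delta 5 strain wells were the positive control but not used for scaling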
NSD2 HMT inh – NSD2 histone methyltransferase inhibitors, primary screen, biochemical, AlphaScreen, single concentration, set 2; Histone-lysine N-methyltransferase NSD2 (Homo sapiens), O96028; NSD2 peptide methylation, 120 min; inhibition, % at 12.5 µM; actives 0.54% (n = 310,000); AID 743445, 2014; in the data active = inhibition above about 50%
Casp6 inh – human caspase-6 inhibitors, primary screen, biochemical, VEID-R110 fluorescence, single point, set 2. P55212. purified caspase-6, Z-VEID-R110 cleavage fluorescence. inhibition, % at 12.5 µM. actives 0.53% (n = 350,000);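 active = mean inhibition across replicates at least about 35%, with every replicate also reaching that limit, limit read from the data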;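 also: 0% = median of neutral control wells and 100% = no fluorescence left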
Target sequence (P55212 24-179 limits assumed): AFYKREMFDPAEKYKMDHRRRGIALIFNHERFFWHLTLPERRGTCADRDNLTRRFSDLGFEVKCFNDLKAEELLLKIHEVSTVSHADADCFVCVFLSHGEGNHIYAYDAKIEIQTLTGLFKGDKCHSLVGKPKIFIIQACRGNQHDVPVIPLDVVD
Target sequence (P55212 194-293 limits assumed): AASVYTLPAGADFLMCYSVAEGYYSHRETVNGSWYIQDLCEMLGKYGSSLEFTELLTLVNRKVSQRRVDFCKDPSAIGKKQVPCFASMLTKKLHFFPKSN
The depositor's hits bear a star; . = no result given. Rows were chosen to be rich in hits. Some 3.9% of all compounds tested hit in one or more screens of this group.

SMILES	Glyco luc inh	ALR H2O2 inh	CDK5 p35 inh	Mot1-301 SUMO	NSD2 HMT inh	Casp6 inh
CC1CCN(S(=O)(=O)c2ccc(C(=O)Nc3nnc(-c4ccco4)o3)cc2)CC1	5	9	0	1	-3	-4
COc1ccc(NC2CCCN(C(=O)c3ccc4[nH]c(C)c(C)c4c3)C2)cc1 (configuration not stated)	2	88*	-1	-3	15	6
Cc1cc(C(=O)NNC(=O)/C=C/c2ccco2)c(C)o1	1	.	-1	.	12	52*
COc1ccc(OC)c(NC(=O)CCN2CCN(Cc3ccccc3)CC2)c1	3	-52	-1	-3	2	.
Cc1sc2nc(CSc3ccc([N+](=O)[O-])cc3)[nH]c(=O)c2c1C	.	99*	.	6	.	.
CCCCCCC(=O)N(O)C1CC(=O)N(c2ccc(Br)cc2)C1=O (configuration not stated)	68*	10	-7	338*	.	.
O=C(Cn1c(=O)c2sccc2n(Cc2cccc([N+](=O)[O-])c2)c1=O)NCCc1ccccc1	-4	-5	1	884*	4	1
O=C(CNCC1CCCO1)Nc1ccc([N+](=O)[O-])cc1C(=O)Nc1ccccc1F (configuration not stated)	-1	.	1	-11	-2	-4
O=C(O)c1c2c(nc3ccccc13)/C(=C/c1ccc(O)cc1)CCC2	2	100*	-2	8	-2	3
COc1cccc(C(NC(C)=O)c2nc(-c3ccccc3C)cs2)c1 (configuration not stated)	45*	.	.	.	15	1
O=C(C[C@@H]1C=C[C@H](NS(=O)(=O)c2ccc(F)cc2)[C@H](CO)O1)NC1CCC1	.	.	.	.	.	0
O=C(O)CCc1[nH]c2ccccc2c1Sc1ccccc1	-1	99*	1	120	1	1
O=C(NC1CCCCC1)c1ccc([N+](=O)[O-])o1	41*	-21	2	108	2	.
Cc1ccc(N2C(=O)CSC2c2ccc3c(c2)OCO3)cc1 (configuration not stated)	-1	99*	1	-19	-1	.
COc1cccc(C(=O)Nc2ccc3c(c2)OC[C@H](C)N(C(=O)C2CCCC2)C[C@@H](C)[C@H](OC)CN(C)C3=O)c1	.	.	.	.	.	5
CCOc1ccccc1N1C(=O)CC(Sc2n[nH]c(-c3ccccc3)n2)C1=O (configuration not stated)	-3	99*	4	-12	0	2
CCSC1=N/C(=C\c2ccc(-c3ccccc3[N+](=O)[O-])o2)C(=O)S1	2	20	1	-4	2	.
COc1ccc(NC(=O)N(C)C[C@@H]2Oc3ccc(NC(=O)Nc4ccc5c(c4)OCO5)cc3C(=O)N([C@@H](C)CO)C[C@@H]2C)cc1	.	.	.	.	.	2
O=C(/C=C/c1ccco1)NC(=S)NNC(=O)c1ccco1	2	98*	-2	-4	29	7
Cn1cnnc1SCC(=O)Nc1ccc(S(N)(=O)=O)cc1	1	94*	0	-15	0	0
O=c1cc(-c2ccc(O)c(O)c2)oc2cc(O[C@@H]3O[C@H](CO)[C@@H](O)[C@H](O)[C@H]3O)cc(O)c12	0	99*	3	-3	.	.
COc1cccc(CN(CC(=O)NCC2CCCO2)C(=O)CCC(=O)Nc2cc(C)on2)c1 (configuration not stated)	0	-2	0	.	0	.
S=c1nc(-c2ccccc2Cl)n(Cc2cccnc2)c2c1CCCC2	0	99*	-2	8	-1	-24
C[C@H]1CN([C@@H](C)CO)C(=O)c2cc(C3=CCCCC3)cnc2O[C@@H]1CN(C)C(=O)c1ccccc1	.	.	.	.	.	1
Cc1ccc(C(=O)CSc2cc(C)[nH]c(=O)n2)cc1	-19	99*	1	-23	-1	-3
SMILES	Glyco luc inh	ALR H2O2 inh	CDK5 p35 inh	Mot1-301 SUMO	NSD2 HMT inh	Casp6 inh
C[C@@H]1CN([C@@H](C)CO)C(=O)Cc2cc(NS(C)(=O)=O)ccc2O[C@@H]1CN(C)C(=O)Nc1ccc(F)cc1	.	.	.	.	.	0
COc1ccc(C(=O)NCc2nnc(SCC(=O)NO)n2Cc2ccccc2)cc1	41*	-3	-1	-3	6	1
C[C@@H]1CN([C@H](C)CO)C(=O)c2cc(C3=CCCC3)cnc2O[C@@H]1CN(C)C(=O)c1ccncc1	.	.	.	.	.	0
COc1ccccc1CNC(=O)CSc1ccc(-c2cccc([N+](=O)[O-])c2)nn1	4	84*	1	-19	0	2
Cc1ccc(NC(=O)CSc2ncc3ccccn23)cc1	0	99*	-1	4	0	-5
O=c1ccc2ccccc2c2ccccc12	0	.	.	.	1	-2
COc1ccc(N2CCN(C(=O)CCS(=O)(=O)c3ccc(OC)cc3)CC2)cc1	2	79*	0	3	1	-5
O=C(O)CCC(=O)Nc1ccc(C(=O)OCC(=O)c2ccc(Cl)cc2Cl)cc1	0	96*	3	-3	1	2
O=C(C[C@H]1C=C[C@@H](NC(=O)c2ccncc2)[C@@H](CO)O1)NCC1CCCCC1	.	.	.	.	.	-2
COc1ccc(N2CCN(CC(O)c3c[nH]c4ccc(OC)cc34)CC2C)cc1 (configuration not stated)	-1	100*	4	-4	12	.
O=C(/C=C1\SC(=O)N(CC(=O)Nc2ccc(Cl)cc2)C1=O)Nc1ccc(F)cc1	3	4	0	-2	.	43*
COc1cc(OC)cc(C(=O)N[C@H](C(=O)Nc2cccc(S(=O)(=O)N3CCCC3)c2)C(C)C)c1	1	-6	-2	720*	-2	-1
COc1ccc(-c2nc(CS(=O)CC(=O)NCCN3CCCCCC3)c(C)o2)cc1OC (configuration not stated)	4	100*	-1	59	5	-111
COc1ccc2[nH]c(C(=O)O)c(NS(=O)(=O)c3ccc(Cl)s3)c2c1	0	99*	-4	9	1	.
C[C@H]1CCCCO[C@@H](CN(C)CC2CCCCC2)[C@@H](C)CN([C@@H](C)CO)C(=O)c2cc(NS(C)(=O)=O)ccc2O1	.	.	.	.	.	0
C[C@@H]1CN([C@H](C)CO)C(=O)c2cccc(NS(=O)(=O)c3ccc(F)cc3)c2O[C@H]1CN(C)CC1CC1	.	.	.	.	.	2
C[C@H]1CN([C@@H](C)CO)C(=O)c2cccc(NS(=O)(=O)c3cn(C)cn3)c2O[C@H]1CN(C)Cc1ccccc1	.	.	.	.	.	-2

High-throughput results deposited in PubChem BioAssay by Broad Institute.
